From PubChem BioAssay AID701 (PCMD, 2007)
Screen size: about 33,000 compounds; about 70 (0.2%) were called active. No stated cut-off is given here; in the data, active means inhibition above about 30%; inactive means the rest. These entries were drawn from the full list.

Target: Coagulation factor XII (Homo sapiens) (UniProt P00748)
Assay: human FXIIa protease inhibitors, primary screen, biochemical, single well (AID 701);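 further: 0% = enzyme with vehicle only and 100% = no enzyme blank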
Settings: purified human FXIIa, AMC substrate fluorescence, 2 h; at 10 µM; stronger effect = higher value

Coagulation factor XII (Homo sapiens), sequence (P00748 20-372 limits assumed): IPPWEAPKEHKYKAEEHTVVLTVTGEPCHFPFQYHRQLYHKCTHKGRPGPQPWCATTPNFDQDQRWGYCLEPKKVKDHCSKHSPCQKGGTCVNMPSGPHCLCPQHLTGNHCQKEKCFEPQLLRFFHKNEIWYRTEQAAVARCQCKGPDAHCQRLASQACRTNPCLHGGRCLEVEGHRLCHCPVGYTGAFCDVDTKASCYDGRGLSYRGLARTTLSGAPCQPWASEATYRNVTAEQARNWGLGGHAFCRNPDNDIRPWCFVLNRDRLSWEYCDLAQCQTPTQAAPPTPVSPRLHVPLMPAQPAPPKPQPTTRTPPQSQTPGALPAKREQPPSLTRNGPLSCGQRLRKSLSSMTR
Coagulation factor XII (Homo sapiens), sequence (P00748 373-615 limits assumed): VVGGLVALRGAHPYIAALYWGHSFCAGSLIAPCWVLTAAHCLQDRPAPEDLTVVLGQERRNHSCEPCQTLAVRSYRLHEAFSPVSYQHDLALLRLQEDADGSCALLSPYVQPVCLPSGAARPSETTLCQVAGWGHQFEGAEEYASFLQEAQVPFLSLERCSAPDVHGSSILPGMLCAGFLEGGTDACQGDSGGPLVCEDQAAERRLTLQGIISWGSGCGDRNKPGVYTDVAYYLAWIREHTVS

inhibition, inactive:
COc1cc2c(cc1OC)C(C(=O)NCc1ccco1)C1c3ccccc3CCN1C2=O (stereo unspecified) 7.77%
COCCN(C(=O)c1ccco1)c1nnc(-c2ccc(OC)cc2)s1 7.18%
CCCCN1C(=O)CC(N2CCOCC2)C1=O (stereo unspecified) 4.3%
Cc1cccc(NC(=O)Cn2cc(C(=O)c3ccco3)c3ccccc32)c1 -10.1%
Cc1ccc(N(CC(=O)Nc2cc(C)cc(C)c2)S(=O)(=O)c2cccc3nonc23)cc1 17.2%
COc1ccc(-c2cc3nc(C)c(CCC(=O)NC(C)CCc4ccco4)c(C)n3n2)c(OC)c1 (stereo unspecified) -1.94%
CC1=C(C(N)=O)C(c2sccc2C)n2nnnc2N1 (stereo unspecified) 3.63%
CCOC(=O)c1nnn(-c2nonc2-n2cccc2)c1CN1CCC(C(=O)OCC)CC1 0.91%
O=C(CC1(O)C(=O)N(CN2CCOCC2)c2ccccc21)c1ccccc1 (stereo unspecified) -13.4%
CCOCCCNC(=O)C(NC(=O)c1ccc(=O)[nH]c1)c1ccc(C)cc1 (stereo unspecified) -13.5%
CC(O)CN(Cc1ccc(Cl)cc1)CC(C)O (stereo unspecified) 4.36%
COc1ccc(N(CC(=O)NC2CCCCC2)S(=O)(=O)c2c(C)[nH]c(=O)[nH]c2=O)cc1 6%
CC(=O)N1CCCc2cc(S(=O)(=O)CCC(=O)N3CCN(c4ccccc4)CC3)ccc21 -16.3%
O=C1CSC(c2cccc(F)c2)N1c1ccc(O)cc1 (stereo unspecified) 20.5%
CC(=O)c1c(C)[nH]c(C(=O)NCc2ccc(C)cc2)c1C 5.44%
Cn1c(=O)n(CCc2ccccc2)c(=O)c2c1nc1n2CCCN1c1ccccc1 -0.18%
O=C1CSC(c2ccc(Cl)cc2)N1 (stereo unspecified) -6.79%
OC(COc1cccc(OCC(O)CN2CCCC2)c1)CN1CCCC1 (stereo unspecified) 1.91%
COc1cccc(NC(=O)Cc2ccc(C)cc2)c1 3.98%
COc1cc(CC(=O)NCc2cccs2)cc(OC)c1OC 12%
Brc1ccc(Nc2c3c(nc4ncnn24)CCC3)cc1 -0.85%
CCN1CCN(C(c2cccnc2)c2cc(Cl)c3cccnc3c2O)CC1 (stereo unspecified) 11.8%
O=S(=O)(NCCNS(=O)(=O)c1ccccc1)c1ccccc1 15.1%
CCC(=O)NC(Nc1cc(C)ccn1)(C(F)(F)F)C(F)(F)F 5.79%
CCCNC(=O)c1ccccc1NC(=O)CSCc1ccc(OC)cc1 0.92%
CCCNC(=O)CN(Cc1ccccc1F)S(=O)(=O)c1ccc(C)cc1 16.6%
CC(=O)Nc1ccc(S(=O)(=O)N2CCSCC2)cc1 3.77%
Cc1cc(SCC(=O)c2ccccc2)nc(SCC(=O)c2ccccc2)n1 -15.6%
Cc1ccc(CCN2CC(C(=O)O)CC2=O)cc1 (stereo unspecified) 9.91%
O=C(NCCc1ccccc1)c1ccc(OCCOc2ccccc2)cc1 5.87%
CCOC(=O)c1[nH]cnc1C(=O)NC1CCCCC1 1.72%
COCCn1c(SCc2nc3cc(OC)c(OC)cc3c(=O)[nH]2)nnc1-c1ccncc1 3.73%
Cn1nnnc1SCC(=O)Nc1ccccc1C(=O)NC1CC1 -1.23%
O=S(=O)(N1CCCCC1)N1CCNCC1 4.16%
Cc1cc(C(=O)OC(C)C(=O)Nc2cccc(S(=O)(=O)N3CCOCC3)c2)c(C)o1 (stereo unspecified) 8.04%
CCn1c(SCC(=O)Nc2ccc(OC)c(OC)c2)nnc1-c1c[nH]c2ccccc12 5.25%
COc1cc(OC)cc(-c2cc3nc(C4CCN(C(=O)OC(C)(C)C)CC4)cc(=O)n3[nH]2)c1 -5.3%
COc1ccc(C2=NOC3(CC(=O)N(c4ccc(Cl)cc4)C3=O)C2)c(OC)c1 (stereo unspecified) -13.9%
Cc1cccc(-n2ncc3c(N4CCc5ccccc54)ncnc32)c1 4.16%
Cn1ccs/c1=N\S(=O)(=O)c1ccc(C(C)(C)C)cc1 6.13%
CC(CN1CCOCC1)c1ccccc1 (stereo unspecified) 7.84%
CCn1c(=O)c(=O)n(CC)c2cc(S(=O)(=O)N3CCc4ccccc43)ccc21 8.33%
COc1ccc(OCCCON2C(=O)c3ccccc3C2=O)cc1 3.44%
Cc1ccc(OCC(=O)N/N=C\c2ccco2)c(C)c1 5.38%
CCOCCOC(=O)C1=C(C)N(C)C(=O)NC1c1ccccc1F (stereo unspecified) 2.69%
O=C(NCc1ccccc1)C1CCCN(S(=O)(=O)c2cccs2)C1 (stereo unspecified) 3.39%
O=C(Nc1cc(-c2nn(CC(=O)N3CCCCC3)c(=O)c3ccccc23)ccc1N1CCOCC1)c1ccc(Cl)cc1 -11%
CC1CCCCC1NC(=O)C1CCCN1S(=O)(=O)c1cccc2nsnc12 (stereo unspecified) 10.7%
CC1CC(C)CN(C(=O)CSc2nnc(CSc3ncccn3)n2C)C1 (stereo unspecified) 1.36%
CCn1c(C)nc2cc(C(=O)NNS(=O)(=O)c3ccc(C)cc3C)ccc21 5.64%
COc1ccc(-n2c(C)csc2=S)cc1 1.97%
CCCCCN1CC(O)=C(c2ccccc2)C1=N -12.2%
O=C(Nc1cc2ccccc2oc1=O)C1CCCCC1 6%
Cc1nnc(SCC(=O)N2CCc3ccccc3C2)s1 -10.1%
Cc1ccc(CNC(=O)CCNS(=O)(=O)c2cccc3nonc23)cc1 7.33%
Cc1ccc(-n2c(CNc3ccc(F)cc3)nnc2SCC(=O)N2CCOCC2)cc1 0.69%
CCOC(=O)c1c(NC(C)=O)sc2c(O)c(Br)ccc12 5.45%
CCOC(=O)CN(Cc1ccc(OC)c(OC)c1)S(=O)(=O)c1ccc(OC)cc1 8.43%
CS(=O)(=O)N(CC(=O)N1CCN(Cc2ccccc2)CC1)c1ccc2c(c1)OCCO2 21.1%
COc1ccc(C2C(C#N)=C(/N=C/N3CCOCC3)OC3=C2C(=O)CC(C)(C)C3)cc1OC (stereo unspecified) 8.48%
COC(=O)CSc1snnc1-c1ccc(Cl)c(Cl)c1 5.67%
